Measured values from PubChem BioAssay (NCI).
About 79,000 compounds went through this panel and 15% of them were active in at least one assay; those are over-represented in the sample as a whole. Values without a mark were called inactive. Activity calls are given as the source filed them. No stated cut-off is given here; in the data, active means growth inhibition above about 70%; inactive means the rest.

How the values were obtained:
[1] = NCI Yeast Anticancer Drug Screen. Data for the rad52 strain (AID 147);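 further: 0% = growth of vehicle-treated control cultures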; conditions: S. cerevisiae rad52 mutant growth inhibition, stronger effect = higher value
How it was run: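 Vehicle-treated cultures served as the reference for growth inhibition of compound-exposed yeast bearing a DNA repair mutation.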

[2] = NCI Yeast Anticancer Drug Screen. Data for the wt1 strain (AID 149);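 further: 0% = growth of vehicle-treated wt1 cultures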; conditions: S. cerevisiae wt1 strain (SPY 50644) growth inhibition, stronger effect = higher value
How it was run: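 Growth inhibition read against vehicle controls after compound exposure of the wt1 yeast strain.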

[3] = NCI Yeast Anticancer Drug Screen. Data for the rad50EPP+ strain (AID 151);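 further: 0% = growth of vehicle-treated control cultures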; conditions: S. cerevisiae rad50 mutant strain, stronger effect = higher value
How it was run: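 In this screen, rad50EPP+ yeast were exposed to compounds. Growth inhibition was scored against vehicle-treated controls.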

[4] = NCI Yeast Anticancer Drug Screen. Data for the mgt1 strain (AID 153); conditions: S. cerevisiae mgt1 mutant growth inhibition, stronger effect = higher value
How it was run: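 mgt1 strain exposed; growth vs vehicle control recorded as inhibition.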

[5] = NCI Yeast Anticancer Drug Screen. Data for the rad50 strain (AID 155);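 further: 0% = growth of vehicle-only cultures of the same strain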; conditions: S. cerevisiae rad50 strain growth inhibition, stronger effect = higher value
How it was run: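 Readout: growth inhibition relative to vehicle-treated cultures. Compound exposure was carried out in a genetically defined yeast strain deficient in DNA damage repair.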

[6] = NCI Yeast Anticancer Drug Screen. Data for the mec2-1 strain (AID 157); conditions: S. cerevisiae mec2-1 strain, stronger effect = higher value
How it was run: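 Vehicle-treated cultures served as reference for growth inhibition of compound-exposed mec2-1 yeast.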

[7] = NCI Yeast Anticancer Drug Screen. Data for the rad14 strain (AID 159);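 further: 0% = growth of vehicle-treated control cultures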; conditions: S. cerevisiae rad14 strain growth inhibition, stronger effect = higher value
How it was run: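 Growth inhibition vs vehicle controls; genetically altered yeast strain (DNA damage repair defect) treated with test compounds.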

[8] = NCI Yeast Anticancer Drug Screen. Data for the sgs1 mgt1 strain (AID 161);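 further: 0% = growth of cultures given vehicle only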; conditions: S. cerevisiae sgs1 mgt1 strain, stronger effect = higher value
How it was run: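 Read-out: growth inhibition vs vehicle controls. Cells: mutant yeast strain deficient in DNA damage repair.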

[9] = NCI Yeast Anticancer Drug Screen. Data for the CLN2oe strain (AID 163);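 further: 0% = growth of vehicle-only control cultures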; conditions: S. cerevisiae CLN2oe strain, stronger effect = higher value
How it was run: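 Inhibition relative to vehicle-treated yeast is reported. Cells: strain with genetic alteration in cell-cycle control, grown with compound.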

[10] = NCI Yeast Anticancer Drug Screen. Data for the cln2 rad14 strain (AID 165);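 further: 0% = growth equal to vehicle treated cultures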; conditions: S. cerevisiae cln2 rad14 strain, stronger effect = higher value
How it was run: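 Each compound was tested on cln2 rad14 yeast. Inhibition of growth was calculated against vehicle-exposed controls.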

[11] = NCI Yeast Anticancer Drug Screen. Data for the bub3 strain (AID 167); conditions: S. cerevisiae bub3 mutant strain, stronger effect = higher value
How it was run: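 Readout: yeast growth inhibition, expressed relative to vehicle-only wells. The test organism is a mutant strain from a panel with lesions in DNA repair or checkpoint genes.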

[12] = NCI Yeast Anticancer Drug Screen. Data for the wt2 strain (AID 169);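 further: 0% = growth of vehicle-treated yeast cultures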; conditions: S. cerevisiae wt2 strain growth inhibition, stronger effect = higher value
How it was run: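 Inhibition of yeast growth was determined after compound treatment, normalised to controls receiving only vehicle.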

[13] = NCI Yeast Anticancer Drug Screen. Data for the mlh1 strain (AID 171);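 further: 0% = growth of vehicle-treated control cultures of the same strain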; conditions: S. cerevisiae mlh1 strain growth inhibition, stronger effect = higher value
How it was run: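 Vehicle-normalised growth inhibition of a repair- or checkpoint-altered yeast strain following compound treatment.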

[14] = NCI Yeast Anticancer Drug Screen. Data for the sgs1 strain (AID 173);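 further: 0% = growth of vehicle-only control cultures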; conditions: S. cerevisiae sgs1 mutant, stronger effect = higher value
How it was run: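 Screen format: yeast with repair or checkpoint alterations, compound exposure, growth read relative to vehicle.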

[15] = NCI Yeast Anticancer Drug Screen. Data for the mlh1 rad18 strain (AID 175); conditions: S. cerevisiae mlh1 rad18 strain growth inhibition, stronger effect = higher value
How it was run: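 Vehicle-treated cultures served as the reference for growth inhibition in a yeast strain carrying DNA damage repair alterations exposed to each compound.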

[16] = NCI Yeast Anticancer Drug Screen. Data for the rad18 strain (AID 177); conditions: S. cerevisiae rad18 mutant growth inhibition, stronger effect = higher value
How it was run: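 Test articles were incubated with altered yeast defective in DNA damage repair. Results are given as inhibition of growth versus vehicle.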

[17] = at 5.0 µM (retest, dose inferred, filed as 0.5)
[18] = at 50.0 µM (retest, dose inferred, filed as 5.0)

COc1cc(C2C3=C(COC3=O)Oc3cc4c(cc32)OCO4)ccc1O (stereo not drawn)
growth inhibition ([1]; at 1.2 µM): -1% | growth inhibition ([1]; at 3.7 µM): 2% | growth inhibition ([1]; at 11.0 µM): 7% | growth inhibition ([1]; at 33.0 µM): 34% | growth inhibition ([1]; at 100.0 µM): 72% (active) | growth inhibition ([2]; at 1.2 µM): -2% | growth inhibition ([2]; at 3.7 µM): -7% | growth inhibition ([2]; at 11.0 µM): -5% | growth inhibition ([2]; at 33.0 µM): -5% | growth inhibition ([2]; at 100.0 µM): 31% | growth inhibition ([3]; at 1.2 µM): -3% | growth inhibition ([3]; at 3.7 µM): 0% | growth inhibition ([3]; at 11.0 µM): -3% | growth inhibition ([3]; at 33.0 µM): 4% | growth inhibition ([3]; at 100.0 µM): 15% | growth inhibition ([4]; at 1.2 µM): -1% | growth inhibition ([4]; at 3.7 µM): 1% | growth inhibition ([4]; at 11.0 µM): 0% | growth inhibition ([4]; at 33.0 µM): -5% | growth inhibition ([4]; at 100.0 µM): 30% | growth inhibition ([5]; at 1.2 µM): 0% | growth inhibition ([5]; at 3.7 µM): 5% | growth inhibition [5, 17]: 95% (active) | growth inhibition ([5]; at 11.0 µM): -10% | growth inhibition ([5]; at 33.0 µM): 35% | growth inhibition [5, 18]: 95% (active) | growth inhibition ([5]; at 50.0 µM): 55.9% | growth inhibition ([5]; at 100.0 µM): 73% (active) | growth inhibition ([6]; at 1.2 µM): -3% | growth inhibition ([6]; at 3.7 µM): -2% | growth inhibition [6, 17]: -10% | growth inhibition ([6]; at 11.0 µM): -3% | growth inhibition ([6]; at 33.0 µM): -4% | growth inhibition [6, 18]: -10% | growth inhibition ([6]; at 50.0 µM): 32.2% | growth inhibition ([6]; at 100.0 µM): 33% | growth inhibition ([7]; at 1.2 µM): 1% | growth inhibition ([7]; at 3.7 µM): -1% | growth inhibition ([7]; at 11.0 µM): -6% | growth inhibition ([7]; at 33.0 µM): -8% | growth inhibition ([7]; at 100.0 µM): -20% | growth inhibition [8, 17]: 77% (active) | growth inhibition [8, 18]: 77% (active) | growth inhibition ([8]; at 50.0 µM): 22.4% | growth inhibition ([9]; at 1.2 µM): 0% | growth inhibition ([9]; at 3.7 µM): 8% | growth inhibition ([9]; at 11.0 µM): -1% | growth inhibition ([9]; at 33.0 µM): -2% | growth inhibition ([9]; at 100.0 µM): 24% | growth inhibition [10, 17]: 43% | growth inhibition [10, 18]: 43% | growth inhibition ([10]; at 50.0 µM): 34.2% | growth inhibition ([11]; at 1.2 µM): -2% | growth inhibition ([11]; at 3.7 µM): 1% | growth inhibition [11, 17]: -4% | growth inhibition ([11]; at 11.0 µM): 12% | growth inhibition ([11]; at 33.0 µM): 5% | growth inhibition [11, 18]: -4% | growth inhibition ([11]; at 50.0 µM): 29.3% | growth inhibition ([11]; at 100.0 µM): 32% | growth inhibition ([12]; at 1.2 µM): -2% | growth inhibition ([12]; at 3.7 µM): -4% | growth inhibition ([12]; at 11.0 µM): -5% | growth inhibition ([12]; at 33.0 µM): -1% | growth inhibition ([12]; at 100.0 µM): 42% | growth inhibition ([13]; at 1.2 µM): -1% | growth inhibition ([13]; at 3.7 µM): -5% | growth inhibition ([13]; at 11.0 µM): -4% | growth inhibition ([13]; at 33.0 µM): 8% | growth inhibition ([13]; at 100.0 µM): 0% | growth inhibition ([14]; at 1.2 µM): -4% | growth inhibition ([14]; at 3.7 µM): -6% | growth inhibition ([14]; at 11.0 µM): -6% | growth inhibition ([14]; at 33.0 µM): 14% | growth inhibition ([14]; at 100.0 µM): 59% | growth inhibition [15, 17]: 45% | growth inhibition [15, 18]: 45% | growth inhibition ([15]; at 50.0 µM): 78% (active) | growth inhibition ([16]; at 1.2 µM): 2% | growth inhibition ([16]; at 3.7 µM): -6% | growth inhibition ([16]; at 11.0 µM): 3% | growth inhibition ([16]; at 33.0 µM): 32% | growth inhibition ([16]; at 100.0 µM): 80% (active)
